Measurements: PMC4336329 (PLoS ONE, 2015)
Out of some 310,000 compounds screened, about 14,000 (4.5%) showed an effect of 50% or more. The effect is printed as a negative number. The sample holds strong results, similar compounds and a random draw of the others, so the mix is not that of the screen.

What follows are molecules tested against human ether-à-go-go-related gene (hERG) potassium channel (human, UniProt Q12809) (assay: primary screen, population patch clamp on CHO cells stably expressing hERG; higher = less effect of the substance).
human ether-à-go-go-related gene (hERG) potassium channel, sequence (Q12809 whole entry, looked up): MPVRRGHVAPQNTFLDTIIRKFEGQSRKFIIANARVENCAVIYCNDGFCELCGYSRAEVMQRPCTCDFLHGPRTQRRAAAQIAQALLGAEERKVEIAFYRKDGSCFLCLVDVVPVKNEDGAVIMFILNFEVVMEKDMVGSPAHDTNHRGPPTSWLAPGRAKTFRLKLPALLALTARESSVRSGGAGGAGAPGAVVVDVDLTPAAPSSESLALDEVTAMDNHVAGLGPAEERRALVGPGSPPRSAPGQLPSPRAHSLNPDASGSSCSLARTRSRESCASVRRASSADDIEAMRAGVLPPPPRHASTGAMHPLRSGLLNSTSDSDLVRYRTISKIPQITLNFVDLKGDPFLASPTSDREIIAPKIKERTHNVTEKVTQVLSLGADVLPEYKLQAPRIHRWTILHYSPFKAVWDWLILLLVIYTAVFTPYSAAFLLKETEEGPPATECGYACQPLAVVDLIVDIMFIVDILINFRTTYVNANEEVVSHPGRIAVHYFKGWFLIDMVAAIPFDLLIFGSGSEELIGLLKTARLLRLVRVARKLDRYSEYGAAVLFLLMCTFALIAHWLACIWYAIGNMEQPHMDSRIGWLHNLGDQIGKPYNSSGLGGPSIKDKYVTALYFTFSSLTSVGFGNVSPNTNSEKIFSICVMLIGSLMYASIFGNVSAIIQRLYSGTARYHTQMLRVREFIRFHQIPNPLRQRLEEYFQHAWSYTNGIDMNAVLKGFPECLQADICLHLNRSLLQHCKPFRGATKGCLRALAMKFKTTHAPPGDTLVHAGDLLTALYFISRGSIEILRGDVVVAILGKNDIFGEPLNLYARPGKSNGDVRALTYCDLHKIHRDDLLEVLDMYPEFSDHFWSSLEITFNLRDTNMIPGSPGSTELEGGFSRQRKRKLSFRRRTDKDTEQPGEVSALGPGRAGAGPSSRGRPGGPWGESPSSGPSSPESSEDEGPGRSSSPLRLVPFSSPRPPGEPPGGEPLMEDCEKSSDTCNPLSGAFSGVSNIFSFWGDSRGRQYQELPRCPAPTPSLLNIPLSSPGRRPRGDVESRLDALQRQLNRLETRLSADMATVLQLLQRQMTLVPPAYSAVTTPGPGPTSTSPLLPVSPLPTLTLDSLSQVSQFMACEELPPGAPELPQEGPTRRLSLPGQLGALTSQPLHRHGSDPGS
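Also: peak tail current of the secondary pulse compared with the same well before compound.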

Row | Structure (SMILES) | hERG current change (%, negative = inhibition) at 10uM [%]
1 | CCC(C)NC(=O)C1CCN(S(=O)(=O)c2ccc(-n3cnnn3)cc2)CC1 (centres unmarked) | 3.26
2 | CCCCOC(=O)c1ccc(NC(=S)N2CCN(c3ncc4c(=O)c(C(=O)O)cn(CC)c4n3)CC2)cc1 | 11.2
3 | COc1ccccc1OCC(=O)NCCc1nc2ccccc2[nH]1 | 2.13
4 | CC1(C)OC(=O)C(=CNc2ccccc2)C(=O)O1 | -4.48
5 | Cc1nn2c(=O)cc(CSc3ccccc3NC(=O)c3ccccc3F)nc2s1 | -3.29
6 | CC(Sc1nncn1-c1ccccc1)C(=O)Nc1cccc([N+](=O)[O-])c1 (centres unmarked) | -17.2
7 | Nc1nc(SCC(=O)Nc2ccc([N+](=O)[O-])cc2Br)n[nH]1 | 3.65
8 | COC(=O)C1=C(N)Oc2cc(C)n(CCc3ccccc3)c(=O)c2C1c1cccnc1 (centres unmarked) | -25.9
9 | COc1ccc(NC(=O)c2cccc(F)c2)cc1Cl | 1.72
10 | O=C(c1cc2c(=O)n3ccccc3nc2s1)N1CCN(Cc2ccccc2)CC1 | -27.7
11 | O=C(c1ccc(-n2cncn2)c([N+](=O)[O-])c1)N1CCN(S(=O)(=O)c2ccccc2Br)CC1 | -70.3
12 | CC1CCC[C@H](O)CCCCCc2cc(O)cc(O)c2C(=O)O1 (some centres unmarked) | 5.64
13 | O=C(CSc1nnc(NC(=O)C2CC2)s1)NCc1ccco1 | -4.21
14 | Cc1cccc(N(C(=O)CNC(=O)c2cccs2)C(C(=O)NC2CCCC2)c2cccnc2)c1 (centres unmarked) | 1.66
15 | CC1(C)Cc2c(cnn2-c2ccccc2)C(NC(=O)CCCn2cncn2)C1 (centres unmarked) | -1.88
16 | Cc1nc(-c2ccccc2)sc1C1(C)CC(c2ccccc2F)=NO1 (centres unmarked) | 1.13
17 | Cn1c(=O)c2ccccc2n(Cc2ccccc2Cl)c1=O | 0.661
18 | CNc1nc(-c2ccc3c(c2)CCN3C(=O)CC(C)(C)C)c(C)s1 | 38
19 | CN1CCN(c2ccc(NC(=O)c3ccc(-c4ccccc4F)o3)cc2)CC1 | -70
20 | CCOC(=O)C1(Cc2ccccc2)CCN(Cc2nccn2CC)CC1 | -20
21 | COC(=O)CCN1CCC(c2cc(-c3cccc(C(F)(F)F)c3)n[nH]2)CC1 | -72.2
22 | Cc1cccc(N(CC(O)CN(C)C)S(=O)(=O)c2ccccc2)c1.Cl (centres unmarked) | -63
23 | COc1cc2c(cc1OC)C(C)N(C(=O)C1COc3ccccc3O1)CC2 (centres unmarked) | -35.3
